Measured values from the supplement of paper PMC6411743.
± gives the standard deviation of the averaged measurements. Of roughly 6,200 targets only a part is listed; those with the largest changes were picked by preference.

compound: Nc1ncnc2c1ncn2[C@@H]1O[C@H](COP(=O)(O)OP(=O)(O)NP(=O)(O)O)[C@@H](O)[C@H]1O [adenylyl imidodiphosphate]; experiment: NP40-soluble protein abundance relative to vehicle (solubility fold change) (ratio); higher = more soluble protein in presence of AMP-PNP; conditions: concentration: 6mM
How it was run: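 Jurkat crude lysate (Dounce-homogenised) was treated with eight concentrations from 0.1 to 10 mM for 10 min at room temperature, then 3 min at 37 °C. It was solubilised with 0.8% NP40 and benzonase (60 min, 4 °C) and ultracentrifuged, and the supernatant was TMT-labelled for LC-MS/MS. Intensities were vsn-normalised, and the value is the fold change against the NP40-processed vehicle per replicate, from three independent experiments.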

Chain of UniProt Q9UDR5 (Q9UDR5 whole entry): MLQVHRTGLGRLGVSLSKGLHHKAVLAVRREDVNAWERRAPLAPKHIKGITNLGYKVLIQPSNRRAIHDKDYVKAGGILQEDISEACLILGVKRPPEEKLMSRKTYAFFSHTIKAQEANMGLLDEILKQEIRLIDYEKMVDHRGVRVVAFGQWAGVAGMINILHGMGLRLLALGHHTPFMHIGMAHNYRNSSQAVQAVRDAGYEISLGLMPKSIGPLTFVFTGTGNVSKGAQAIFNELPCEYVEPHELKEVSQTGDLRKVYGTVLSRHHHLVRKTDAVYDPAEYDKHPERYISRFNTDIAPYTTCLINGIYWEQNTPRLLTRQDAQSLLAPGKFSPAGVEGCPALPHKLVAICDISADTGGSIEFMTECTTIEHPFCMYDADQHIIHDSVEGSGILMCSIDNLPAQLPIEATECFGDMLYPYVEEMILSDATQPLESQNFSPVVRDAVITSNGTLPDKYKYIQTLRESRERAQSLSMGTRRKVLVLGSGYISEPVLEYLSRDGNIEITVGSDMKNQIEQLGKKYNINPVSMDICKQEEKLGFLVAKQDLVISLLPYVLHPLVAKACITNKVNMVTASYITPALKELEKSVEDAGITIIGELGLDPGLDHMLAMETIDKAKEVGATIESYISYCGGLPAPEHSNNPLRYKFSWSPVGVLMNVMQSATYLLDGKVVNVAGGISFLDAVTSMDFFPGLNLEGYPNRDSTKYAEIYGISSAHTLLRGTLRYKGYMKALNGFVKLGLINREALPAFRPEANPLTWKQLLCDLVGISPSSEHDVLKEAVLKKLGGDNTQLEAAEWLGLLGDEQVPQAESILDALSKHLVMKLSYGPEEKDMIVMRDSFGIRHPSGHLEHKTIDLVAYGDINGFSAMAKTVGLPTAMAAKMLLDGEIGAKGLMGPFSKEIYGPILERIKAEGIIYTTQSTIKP
Chain of UniProt Q9H668 (Q9H668 whole entry): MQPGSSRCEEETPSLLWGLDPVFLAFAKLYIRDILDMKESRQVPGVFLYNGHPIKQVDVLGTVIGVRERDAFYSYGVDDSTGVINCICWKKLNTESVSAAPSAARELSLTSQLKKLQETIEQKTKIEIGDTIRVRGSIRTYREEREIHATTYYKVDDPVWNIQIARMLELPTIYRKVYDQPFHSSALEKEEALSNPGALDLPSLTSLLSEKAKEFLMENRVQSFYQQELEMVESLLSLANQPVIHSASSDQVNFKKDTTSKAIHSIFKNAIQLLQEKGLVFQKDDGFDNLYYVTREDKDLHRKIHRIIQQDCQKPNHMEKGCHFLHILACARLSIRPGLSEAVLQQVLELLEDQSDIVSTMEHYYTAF
Chain of UniProt Q9BZE2 (Q9BZE2 whole entry): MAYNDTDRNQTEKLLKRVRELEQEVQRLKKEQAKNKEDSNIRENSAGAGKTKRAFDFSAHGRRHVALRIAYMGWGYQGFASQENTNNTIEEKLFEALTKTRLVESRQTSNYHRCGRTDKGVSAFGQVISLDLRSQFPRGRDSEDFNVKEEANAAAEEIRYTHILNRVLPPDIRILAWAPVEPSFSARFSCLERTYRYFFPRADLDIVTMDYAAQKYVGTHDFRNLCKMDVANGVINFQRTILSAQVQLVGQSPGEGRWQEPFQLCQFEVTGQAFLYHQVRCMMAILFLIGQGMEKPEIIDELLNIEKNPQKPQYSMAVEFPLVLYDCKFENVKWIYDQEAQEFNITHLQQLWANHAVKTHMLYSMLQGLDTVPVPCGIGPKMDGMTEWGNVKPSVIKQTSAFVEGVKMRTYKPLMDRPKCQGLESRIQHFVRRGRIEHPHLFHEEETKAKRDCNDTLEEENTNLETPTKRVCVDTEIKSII
Chain of UniProt Q9UBK8 (Q9UBK8 whole entry): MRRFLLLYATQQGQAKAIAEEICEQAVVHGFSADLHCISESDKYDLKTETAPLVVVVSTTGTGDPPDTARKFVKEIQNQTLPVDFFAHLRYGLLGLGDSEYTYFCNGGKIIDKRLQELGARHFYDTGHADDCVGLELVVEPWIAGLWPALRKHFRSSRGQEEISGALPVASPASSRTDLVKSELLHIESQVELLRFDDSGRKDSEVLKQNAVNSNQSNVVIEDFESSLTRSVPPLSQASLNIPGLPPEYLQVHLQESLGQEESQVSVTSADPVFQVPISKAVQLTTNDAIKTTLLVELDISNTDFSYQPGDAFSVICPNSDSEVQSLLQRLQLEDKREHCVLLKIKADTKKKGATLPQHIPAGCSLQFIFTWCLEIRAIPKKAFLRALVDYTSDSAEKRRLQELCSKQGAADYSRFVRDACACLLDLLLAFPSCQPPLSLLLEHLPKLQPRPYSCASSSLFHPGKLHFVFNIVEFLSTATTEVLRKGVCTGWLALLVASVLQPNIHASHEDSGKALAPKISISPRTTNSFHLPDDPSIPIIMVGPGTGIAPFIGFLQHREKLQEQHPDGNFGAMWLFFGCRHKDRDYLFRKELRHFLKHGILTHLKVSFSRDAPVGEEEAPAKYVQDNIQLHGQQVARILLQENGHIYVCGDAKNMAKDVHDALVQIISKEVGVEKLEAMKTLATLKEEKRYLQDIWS
Chain of UniProt Q9HCD5 (Q9HCD5 whole entry): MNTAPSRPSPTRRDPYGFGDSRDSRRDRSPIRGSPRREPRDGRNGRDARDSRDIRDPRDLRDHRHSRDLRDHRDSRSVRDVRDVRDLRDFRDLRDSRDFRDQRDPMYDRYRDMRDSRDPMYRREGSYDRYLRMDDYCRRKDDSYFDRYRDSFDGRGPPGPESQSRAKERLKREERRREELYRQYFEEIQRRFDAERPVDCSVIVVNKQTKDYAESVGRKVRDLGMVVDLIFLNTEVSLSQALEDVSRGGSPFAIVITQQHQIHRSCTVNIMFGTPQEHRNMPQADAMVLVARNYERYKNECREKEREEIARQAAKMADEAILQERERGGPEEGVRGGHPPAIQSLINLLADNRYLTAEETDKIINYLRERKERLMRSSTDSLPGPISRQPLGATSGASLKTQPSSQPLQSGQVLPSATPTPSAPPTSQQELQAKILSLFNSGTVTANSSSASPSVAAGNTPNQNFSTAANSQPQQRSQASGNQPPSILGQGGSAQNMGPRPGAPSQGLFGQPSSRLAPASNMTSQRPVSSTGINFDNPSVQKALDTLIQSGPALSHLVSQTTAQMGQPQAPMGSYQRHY
Chain of UniProt Q9NRP0 (Q9NRP0 whole entry): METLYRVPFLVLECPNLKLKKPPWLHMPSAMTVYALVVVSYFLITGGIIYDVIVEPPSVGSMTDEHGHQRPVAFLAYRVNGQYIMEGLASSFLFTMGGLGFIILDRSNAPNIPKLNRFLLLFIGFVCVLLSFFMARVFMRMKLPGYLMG
Chain of UniProt Q96K49 (Q96K49 whole entry): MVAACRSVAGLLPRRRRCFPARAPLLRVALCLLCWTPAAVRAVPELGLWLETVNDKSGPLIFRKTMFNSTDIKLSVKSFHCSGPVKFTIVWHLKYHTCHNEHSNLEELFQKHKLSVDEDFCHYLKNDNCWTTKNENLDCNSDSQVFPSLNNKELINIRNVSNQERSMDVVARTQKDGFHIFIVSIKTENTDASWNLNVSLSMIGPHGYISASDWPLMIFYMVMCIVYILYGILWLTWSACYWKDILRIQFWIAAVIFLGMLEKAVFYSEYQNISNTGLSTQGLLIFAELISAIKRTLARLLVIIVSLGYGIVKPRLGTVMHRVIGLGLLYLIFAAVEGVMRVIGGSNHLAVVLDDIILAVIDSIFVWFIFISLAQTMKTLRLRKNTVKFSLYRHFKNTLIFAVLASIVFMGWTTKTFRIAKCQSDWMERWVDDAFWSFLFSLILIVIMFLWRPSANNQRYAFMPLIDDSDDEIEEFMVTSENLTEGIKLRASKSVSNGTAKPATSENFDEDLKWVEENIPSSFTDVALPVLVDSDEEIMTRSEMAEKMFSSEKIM
Chain of UniProt Q9NVM9 (Q9NVM9 whole entry): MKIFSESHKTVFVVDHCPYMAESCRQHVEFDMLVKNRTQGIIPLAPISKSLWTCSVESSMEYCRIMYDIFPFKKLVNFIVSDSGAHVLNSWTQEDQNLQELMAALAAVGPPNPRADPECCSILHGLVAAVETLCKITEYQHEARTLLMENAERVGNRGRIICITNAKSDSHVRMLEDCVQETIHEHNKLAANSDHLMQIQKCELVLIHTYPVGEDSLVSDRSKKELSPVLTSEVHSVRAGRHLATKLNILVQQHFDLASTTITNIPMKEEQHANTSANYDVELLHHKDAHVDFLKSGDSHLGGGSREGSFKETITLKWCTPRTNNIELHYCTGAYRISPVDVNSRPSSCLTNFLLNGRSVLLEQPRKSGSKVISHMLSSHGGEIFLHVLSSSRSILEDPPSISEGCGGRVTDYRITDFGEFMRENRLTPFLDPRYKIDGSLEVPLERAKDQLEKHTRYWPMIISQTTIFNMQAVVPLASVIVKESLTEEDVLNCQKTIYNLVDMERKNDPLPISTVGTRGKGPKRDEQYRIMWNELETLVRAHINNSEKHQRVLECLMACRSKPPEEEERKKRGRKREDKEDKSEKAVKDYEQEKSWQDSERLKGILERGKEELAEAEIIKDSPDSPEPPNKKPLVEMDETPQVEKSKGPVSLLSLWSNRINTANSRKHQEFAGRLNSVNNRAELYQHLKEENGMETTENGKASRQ
Chain of UniProt Q9Y5Y5 (Q9Y5Y5 whole entry): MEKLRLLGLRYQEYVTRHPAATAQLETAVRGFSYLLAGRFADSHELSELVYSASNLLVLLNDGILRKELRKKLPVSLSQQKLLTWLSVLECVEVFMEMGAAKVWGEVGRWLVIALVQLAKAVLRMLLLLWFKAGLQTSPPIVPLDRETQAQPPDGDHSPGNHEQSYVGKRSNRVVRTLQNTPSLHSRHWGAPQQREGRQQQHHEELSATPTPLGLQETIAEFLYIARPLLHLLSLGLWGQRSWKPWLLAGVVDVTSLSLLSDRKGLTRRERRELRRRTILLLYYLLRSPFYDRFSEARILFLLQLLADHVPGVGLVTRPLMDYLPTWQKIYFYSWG
Chain of UniProt Q9Y2Y0 (Q9Y2Y0 whole entry): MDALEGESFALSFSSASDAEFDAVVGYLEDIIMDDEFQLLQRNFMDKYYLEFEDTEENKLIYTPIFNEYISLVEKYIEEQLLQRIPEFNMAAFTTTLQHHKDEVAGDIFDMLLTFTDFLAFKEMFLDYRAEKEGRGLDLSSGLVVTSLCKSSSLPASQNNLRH

In order of rising NP40-soluble protein abundance:
1. UniProt Q96P48|Q96P48-3  0.903 ± 0.059
2. UniProt Q96RL7|Q96RL7-2|Q96RL7-3|Q96RL7-4  0.916 ± 0.024
3. UniProt Q9NYU2|Q9NYU2-2  0.917 ± 0.031
4. AASS (UniProt Q9UDR5)  0.947 ± 0.021
5. UniProt Q9Y320|Q9Y320-2  0.952 ± 0.048
6. NIPSNAP1 (UniProt Q9BPW8)  0.954 ± 0.08
7. UniProt Q9NSG2|Q9NSG2-2|Q9NSG2-3  0.955 ± 0.022
8. LRRC45 (UniProt Q96CN5)  0.97 ± 0.015
9. UniProt Q9UBK8|Q9UBK8-2  0.971 ± 0.031
10. C9orf78 (UniProt Q9NZ63)  0.971 ± 0.036
11. UniProt Q96K49|Q96K49-2  0.9718 ± 0.005
12. MRPL53 (UniProt Q96EL3)  0.98 ± 0.045
13. MRPL9 (UniProt Q9BYD2)  0.982 ± 0.09
14. UniProt Q96RG2|Q96RG2-2  0.982 ± 0.021
15. UniProt Q9Y639|Q9Y639-1  0.986 ± 0.028
16. UniProt Q9Y2Y0|Q9Y2Y0-2  0.988 ± 0.049
17. UniProt Q9H668  0.995 ± 0.018
18. UniProt Q9NPB8|H0Y565  0.999 ± 0.033
19. WDR12 (UniProt Q9GZL7)  1 ± 0.028
20. UniProt Q9UM21  1 ± 0.071
21. PUS7 (UniProt Q96PZ0)  1.008 ± 0.009
22. UniProt Q9HCJ0|Q9HCJ0-2  1.01 ± 0.022
23. UniProt Q99571|Q99571-2|F6SFZ6  1.014 ± 0.0026
24. SMARCD1 (UniProt Q96GM5)  1.01 ± 0.12
25. UniProt Q9Y462|Q9Y462-3  1.01 ± 0.036
26. UniProt Q9NVM9  1.02 ± 0.069
27. PUS3 (UniProt Q9BZE2)  1.03 ± 0.054
28. CPSF2 (UniProt Q9P2I0)  1.03 ± 0.061
29. OSTC (UniProt Q9NRP0)  1.03 ± 0.022
30. UniProt Q9Y5Y5|Q9Y5Y5-2  1.04 ± 0.024
31. UTP11 (UniProt Q9Y3A2)  1.05 ± 0.026
32. ZNF512B (UniProt Q96KM6)  1.13 ± 0.044
33. TPX2 (UniProt Q9ULW0)  1.27 ± 0.049
34. DIDO1 (UniProt Q9BTC0)  1.28 ± 0.12
35. THRAP3 (UniProt Q9Y2W1)  1.31 ± 0.044
36. UniProt Q9BQ39|A0A087WVC1  1.43 ± 0.04
37. NCOA5 (UniProt Q9HCD5)  1.73 ± 0.1

same assay, conditions: concentration: 8mM

In order of falling NP40-soluble protein abundance:
1. NCOA5 (UniProt Q9HCD5)  1.89 ± 0.14
2. UniProt Q9BQ39|A0A087WVC1  1.52 ± 0.097
3. TPX2 (UniProt Q9ULW0)  1.32 ± 0.072
4. THRAP3 (UniProt Q9Y2W1)  1.32 ± 0.028
5. DIDO1 (UniProt Q9BTC0)  1.27 ± 0.12
6. ZNF512B (UniProt Q96KM6)  1.16 ± 0.05
7. CPSF2 (UniProt Q9P2I0)  1.05 ± 0.035
8. UTP11 (UniProt Q9Y3A2)  1.05 ± 0.018
9. OSTC (UniProt Q9NRP0)  1.039 ± 0.0094
10. SMARCD1 (UniProt Q96GM5)  1.03 ± 0.12
11. UniProt Q9NVM9  1.03 ± 0.075
12. UniProt Q9Y5Y5|Q9Y5Y5-2  1.03 ± 0.032
13. NIPSNAP1 (UniProt Q9BPW8)  1.02 ± 0.036
14. UniProt Q9Y462|Q9Y462-3  1.024 ± 0.0028
15. MRPL9 (UniProt Q9BYD2)  1.01 ± 0.072
16. PUS7 (UniProt Q96PZ0)  1.01 ± 0.015
17. UniProt Q99571|Q99571-2|F6SFZ6  1.012 ± 0.0075
18. UniProt Q96RG2|Q96RG2-2  1 ± 0.026
19. UniProt Q9HCJ0|Q9HCJ0-2  1 ± 0.016
20. MRPL53 (UniProt Q96EL3)  1 ± 0.063
21. LRRC45 (UniProt Q96CN5)  1 ± 0.032
22. UniProt Q9UM21  1 ± 0.043
23. WDR12 (UniProt Q9GZL7)  0.999 ± 0.016
24. UniProt Q9NPB8|H0Y565  0.9977 ± 0.0075
25. UniProt Q9H668  0.985 ± 0.044
26. UniProt Q9Y639|Q9Y639-1  0.984 ± 0.055
27. AASS (UniProt Q9UDR5)  0.979 ± 0.01
28. PUS3 (UniProt Q9BZE2)  0.978 ± 0.032
29. UniProt Q9Y2Y0|Q9Y2Y0-2  0.975 ± 0.032
30. C9orf78 (UniProt Q9NZ63)  0.966 ± 0.034
31. UniProt Q96K49|Q96K49-2  0.9653 ± 0.0019
32. UniProt Q9NSG2|Q9NSG2-2|Q9NSG2-3  0.964 ± 0.031
33. UniProt Q9Y320|Q9Y320-2  0.962 ± 0.04
34. UniProt Q96P48|Q96P48-3  0.955 ± 0.066
35. UniProt Q96RL7|Q96RL7-2|Q96RL7-3|Q96RL7-4  0.949 ± 0.022
36. UniProt Q9UBK8|Q9UBK8-2  0.94 ± 0.051
37. UniProt Q9NYU2|Q9NYU2-2  0.936 ± 0.04

same assay, conditions: concentration: 10mM

In order of rising NP40-soluble protein abundance:
1. UniProt Q96P48|Q96P48-3  0.882 ± 0.062
2. UniProt Q9NYU2|Q9NYU2-2  0.895 ± 0.036
3. UniProt Q96RL7|Q96RL7-2|Q96RL7-3|Q96RL7-4  0.8993 ± 0.0069
4. AASS (UniProt Q9UDR5)  0.939 ± 0.027
5. C9orf78 (UniProt Q9NZ63)  0.939 ± 0.078
6. WDR12 (UniProt Q9GZL7)  0.94 ± 0.033
7. NIPSNAP1 (UniProt Q9BPW8)  0.948 ± 0.021
8. UniProt Q9Y320|Q9Y320-2  0.95 ± 0.039
9. UniProt Q9Y2Y0|Q9Y2Y0-2  0.953 ± 0.015
10. LRRC45 (UniProt Q96CN5)  0.956 ± 0.03
11. UniProt Q9Y639|Q9Y639-1  0.961 ± 0.025
12. UniProt Q9H668  0.963 ± 0.024
13. UniProt Q9UBK8|Q9UBK8-2  0.964 ± 0.049
14. UniProt Q9NSG2|Q9NSG2-2|Q9NSG2-3  0.968 ± 0.015
15. MRPL9 (UniProt Q9BYD2)  0.972 ± 0.15
16. UniProt Q96K49|Q96K49-2  0.9716 ± 0.0066
17. PUS3 (UniProt Q9BZE2)  0.974 ± 0.019
18. UniProt Q9UM21  0.991 ± 0.023
19. UniProt Q96RG2|Q96RG2-2  0.996 ± 0.024
20. MRPL53 (UniProt Q96EL3)  1 ± 0.066
21. PUS7 (UniProt Q96PZ0)  1.01 ± 0.028
22. UniProt Q99571|Q99571-2|F6SFZ6  1.01 ± 0.039
23. SMARCD1 (UniProt Q96GM5)  1.01 ± 0.12
24. UniProt Q9NPB8|H0Y565  1.02 ± 0.019
25. UniProt Q9HCJ0|Q9HCJ0-2  1.02 ± 0.02
26. UniProt Q9Y5Y5|Q9Y5Y5-2  1.02 ± 0.052
27. UniProt Q9Y462|Q9Y462-3  1.02 ± 0.013
28. UniProt Q9NVM9  1.03 ± 0.063
29. OSTC (UniProt Q9NRP0)  1.04 ± 0.015
30. CPSF2 (UniProt Q9P2I0)  1.07 ± 0.055
31. UTP11 (UniProt Q9Y3A2)  1.08 ± 0.018
32. ZNF512B (UniProt Q96KM6)  1.17 ± 0.064
33. DIDO1 (UniProt Q9BTC0)  1.36 ± 0.12
34. TPX2 (UniProt Q9ULW0)  1.39 ± 0.049
35. THRAP3 (UniProt Q9Y2W1)  1.41 ± 0.03
36. UniProt Q9BQ39|A0A087WVC1  1.5 ± 0.14
37. NCOA5 (UniProt Q9HCD5)  2.17 ± 0.35
